# Test results from PubChem BioAssay AID652039 (The Scripps Research Institute Molecular Screening Center, 2013).
# “And” between values parts separate entries of the source, which are not always exact repeats. Equal entries are not always repeated. Among all 370,000 compounds or so, about 3,300 (0.89%) were called active. The sample as a whole holds a higher share of actives than the screen did. Unmarked numbers belong to inactive results.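 How the source made its calls: active means activation above the mean of all tested compounds plus 3 SD, computed per campaign excluding outliers beyond control limits (cut at about 13% in these data); inactive means the rest.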
# Molecular target: Kallikrein-7 (Homo sapiens) (UniProt P49862)
# Test: proKLK7 zymogen activators, primary screen, biochemical, fluorescence intensity (AID 652039)
# Conditions: purified proKLK7, EDANS-DABCYL substrate fluorescence; at 7 µM; hits give high values; 100% is mature enzyme control, 0% vehicle
# Kallikrein-7 (Homo sapiens), sequence (P49862 whole entry, looked up): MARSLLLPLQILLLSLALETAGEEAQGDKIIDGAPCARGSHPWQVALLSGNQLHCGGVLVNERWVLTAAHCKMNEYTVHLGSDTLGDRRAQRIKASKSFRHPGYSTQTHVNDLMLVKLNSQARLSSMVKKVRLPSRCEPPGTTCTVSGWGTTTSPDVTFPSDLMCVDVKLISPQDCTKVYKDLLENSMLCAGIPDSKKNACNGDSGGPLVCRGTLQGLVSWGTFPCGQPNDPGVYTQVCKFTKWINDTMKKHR
row,SMILES,activation
1,COC(=O)c1cc(N2CCNCC2)nc2ccccc12,78.9% (active)
2,N#Cc1nc(-c2cccc3ccccc23)oc1N,56.1% (active)
3,Cc1cccc(C(=O)Nc2c(-c3ccc(F)cc3)nc3ncccn23)c1,8.91%
4,CCOC(=O)C1=C(O)/C(=C/c2ccc(OCC(=O)Nc3ccc(C)cc3)cc2)N=C1C,31.9% (active)
5,COCc1cc(=O)[nH]c(-c2ccc(C(F)(F)F)cc2)n1,0.23%
6,CN(C)Cc1cn(-c2ccc(-c3noc4c3C(=O)N(CC(=O)N3CCOCC3)CC4)cc2)nn1,-0.76%
7,CC(c1c[nH]c2ccccc12)c1c(-c2ccccc2)n(C)c2ccccc12 (centres undefined),-7.26%
8,Cc1ccccc1NC(=O)Cn1nnc(-c2ccccc2F)n1,-0.28%
9,COC(=O)c1ccc(C2C3=C(Nc4nnnn42)c2ccccc2OC3)cc1 (centres undefined),30.4% (active)
10,O=C(CCCCCN1C(=O)C2C3C=CC(C3)C2C1=O)Nc1ccccc1 (centres undefined),-1.05%
11,CC(=O)Nc1cc2ccc(OC(C)=O)cc2oc1=O,383% (active)
12,COC(=O)[C@@]12CCCCC=C1N(CCc1ccc(Cl)cc1)C(=O)[C@H]2CC(=O)NCc1ccc(OC)c(OC)c1,-0.01%
13,N#Cc1cnn2cc(CCN3CCOCC3)c(-c3ccc(F)cc3)nc12,11.7%
14,Cc1ccsc1-c1cc(C(=O)O)c2c(ccc3ccccc32)n1,12.6% (active)
15,CC(C)c1ccc(C2C(C#N)=C(N)Oc3c2oc(CO)cc3=O)cc1 (centres undefined),0.31%
16,C[C@H]1CCC/C=C/C(=O)c2c(O)cc(O)cc2CC(=O)O1,0.41%
17,Cc1cc(C)cc(NC(=O)N2CCC(N(C)CCC(C)C)CC2)c1,-0.07%
18,Cc1ccc(OCc2nnc(SC/C=C/c3ccccc3)n2Cc2ccco2)cc1,0.81%
19,N#Cc1ccc(OC[C@@H](O)CN2CCC(C(O)(c3ccccc3)c3ccccc3)CC2)c(F)c1,0.5%
20,CCOc1ccc(N2C(=O)CC(N(CCc3ccc(OC)c(OC)c3)C(=S)Nc3ccccc3)C2=O)cc1 (centres undefined),0.29% and 0.35%
21,COc1ccc(CCNC(=O)COC(=O)c2cc(=O)c3ccccc3o2)cc1,0.13%
22,CCOC(=O)c1cc2c(=O)n3ccccc3nc2n(CC(C)C)c1=NC(=O)c1c(-c2c(F)cccc2Cl)noc1C,0.37%
23,Cc1ccc2cc(C#N)c(NCCNC(=S)NCCCN3CCOCC3)nc2c1,1.07%

row,SMILES,activation
1,Cc1[nH]c(=O)c(C(=O)/C=C/c2ccccc2)c2c1CCCC2,-0.01%
2,CCOC(=O)[C@]12CCCCC/C=C\1N(Cc1ccc(OC)cc1)C(=O)[C@H]2CC(=O)NCc1ccc(C)o1,0.76%
3,COC(=O)C[C@@H]1CC[C@@H]2[C@H](COc3ccc(NC(=O)c4cccc(F)c4)cc3C(=O)N2C)O1,-0.18%
4,COC(=O)[C@]12C[C@H](CC(=O)N3CCN(C(=O)C4CC4)CC3)C(=O)N(Cc3ccc4c(c3)OCO4)C1=C[C@H](C(C)(C)C)O[C@@H]2C,0.05%
5,COc1cc(Cn2c3ccc(NC(=O)CC(C)c4ccccc4)cc3c(=O)n2C)ccc1F (centres undefined),2.56%
6,CCCN1CCN(C(=O)Cn2ncc3ccccc32)CC1,-0.42%
7,CC(=O)Nc1ccc(-c2cn3cccnc3n2)cc1,64.7% (active)
8,COC1=C[C@H](C(=O)NCCNC(C)=O)[C@H](C)[C@@H](c2ccccc2)CC1=O,0.74%
9,CCC(c1nnnn1Cc1ccco1)N(Cc1cc2cc(OC)ccc2[nH]c1=O)C1CCCCC1 (centres undefined),1.29%
10,CN(C(=O)c1ccccn1)c1nnc(-c2ccccn2)s1,26.2% (active)
11,COc1ccc(C(=O)OCCN2CCN(C3CN(Cc4cn(Cc5ccccc5F)nn4)S(=O)(=O)C3)CC2)cc1OC (centres undefined),0%
12,C=CCOc1cccc(C2NC(=O)c3ccccc3O2)c1 (centres undefined),-1.97%
13,CC1CCCN(c2cccc3c2S(=O)(=O)N(Cc2ccc(F)cc2)[C@@H](C)[C@H](c2ccccc2)O3)C1 (some centres undefined),-0.65%
14,COC(=O)C1CN(Cc2cn(Cc3ccc(F)cc3)nn2)CCS(=O)(=O)N1Cc1ccc(Cl)cc1 (centres undefined),-0.37%
15,CC(=O)Nc1cc(-c2ccccc2F)cn2c(-c3cccc(C(F)(F)F)c3)cnc12,-0.51%
16,Cc1ccc(NC(=O)c2cc(C)nn2-c2ccccc2)c(C)c1,0.15%
17,Cc1ccc(-n2c(COc3ccccc3)nnc2SCC(=O)Nc2ccc3c(c2)OCCO3)cc1,0.98%
18,Cc1ccccc1NC(=O)Cn1c(=O)n(CC2CCCO2)c(=O)c2ccccc21 (centres undefined),0.23%
19,Cc1cc2oc3ccc(NCCC4CCCN4C)cc3c(=O)c2cc1C (centres undefined),0.31%
20,COC(=O)[C@]1(C#N)CC(=O)N(CC2CCCCC2)[C@@H]1c1ccccc1,-0.2%
21,O=C(/C=C/c1cn(-c2ccccc2)nc1-c1ccc2c(c1)OCCO2)NCCCN1CCOCC1,-1.99%
22,NS(=O)(=O)c1ccc(NC(=O)/C=C/c2ccccc2Cl)cc1,3.16%
23,COc1ccc(C2CC=C(C(=O)O)C(c3ccccc3F)N2S(=O)(=O)c2ccc(C)cc2)cc1OC (centres undefined),0.12%

row,SMILES,activation
1,COCC(=O)N[C@@H]1C[C@@H]2O[C@@H](CO)CC[C@@H]2O[C@@H]1CCc1ccc(-c2ccccc2)cc1,-0.04%
2,c1cc(-c2ccc3[nH]ccc3c2)n2ccnc2c1,3.83%
3,O=C1NC(c2ccncc2)Nc2sc3c(c21)CCCC3 (centres undefined),1.14%
4,CC(=O)Nc1nc2ncccn2c1-c1ccc(C(F)(F)F)cc1,17.7% (active)
5,Nc1ccc2nn(-c3ccc(Cl)cc3)nc2c1,64.3% (active)
6,CCCn1c(=NC(C)=O)c(C(=O)OCC)cc2c(=O)n3ccccc3nc21,24.2% (active)
7,CCC1=C(C(=O)OC)C(c2cc(OC)ccc2OC)C(C#N)=C(N)O1 (centres undefined),15.6% (active)
8,COC(=O)c1cccc(Cn2ccc3ccc(-c4ccc5ccn(C(=O)c6ccccc6C)c5c4)cc32)c1,-10.5%
9,O=c1oc2cc(O)ccc2cc1-c1ccc(F)cc1,57.7% (active)
10,Nc1[nH]c(/C=C2/CCCCC2n2[nH]c(=O)n(-c3ccccc3)c2=O)c(Cc2ccccc2)[n+]1Cc1ccccc1 (centres undefined),-0.08%
11,O=C1Nc2ccccc2OC1CC(=O)N1CCCCCCC1 (centres undefined),0.05%
12,C#Cc1cc(N2CCN(C(=O)c3ccoc3)CC2)n2nc(-c3cccc(Cl)c3)cc2n1,-41%
13,Cc1nc2ccc(N)nc2nc1C,55.8% (active)
14,CCc1ccccc1NC(=O)CSc1nnc(-c2cccs2)o1,0.68%
15,COc1ccc([C@H]2OC(=O)C[C@H]2C(=O)N2CCN(c3ccccc3F)CC2)cc1OC,-0.74%
16,O=C(NCc1ccco1)c1cnn2c(C(F)(F)F)cc(-c3ccco3)nc12,0.06%
17,CCCCCCCCNS(=O)(=O)/C=C/c1cc(C)ccc1CNC(=O)OC(C)(C)C,0.37%
18,CCCCNC(=O)C[C@@H]1C(=O)N(CCc2ccc(Cl)cc2)C2=CCCC[C@]21C(=O)OCC,0.21%
19,Cc1cc2c(nc1C)CCCN2C,38.3% (active)
20,CCOc1c2ccc(C(=O)NCc3ccc4c(c3)OCO4)cc2nn1C,16.6% (active)
21,COc1ccc2c(c1)CN1CN(CCc3ccccc3)S(=O)(=O)CC21 (centres undefined),-0.32%
22,O=C(CN1CCC(NC(=O)NCc2ccccc2)CC1)Nc1ccc2c(c1)OCCO2,0.32%
23,CCOc1cc(C2C(C(=O)OC)=CN(C3CCCC3)C=C2C(=O)OC)cc(Br)c1O,-0.82%

row,SMILES,activation
1,COc1ccc(CCNC(=O)Nc2ccc3c(c2)c(=O)n(C)n3C)cc1OC,33.7% (active)
2,CCCc1cc(=O)oc2c(C)c(O)c(CN3CCCCC3)cc12,58.8% (active)
3,Clc1ccc2nc(-c3ccccc3)nc(C(Cl)Cl)c2c1,-0.5%
4,Cc1ccc(S(=O)(=O)N2CCN(C(=O)c3ccccc3-c3nc4ccccc4s3)CC2)c(C)c1,-0.15%
5,CCOC(=O)C1=C(C)NC2=C(C(=O)CC(C)(C)C2)C1c1ccc2c(c1)OCO2 (centres undefined),0.13%
6,Nc1nc2ncccn2c1-c1ccccc1,5.34%
7,CCN1CCCC1CNC(=O)c1cc2cc(OC)c(OC)cc2[nH]1 (centres undefined),17.5% (active)
8,CC(C)CNS(=O)(=O)CC1NCCc2ccccc21 (centres undefined),-0.37%
9,Cc1cc(OCC(=O)NCC(O)c2ccccc2)c2c(C)c(C)c(=O)oc2c1 (centres undefined),0.58%
10,CC(C)Nc1ncnc2c1nnn2Cc1ccccc1,0.3%
11,COc1cccc(Cn2cc(COC(=O)Nc3ccc(F)cc3)nn2)c1,-0.1%
12,CCOC(=O)c1csc(NC(=O)C2CCCN(S(=O)(=O)c3ccc(Cl)s3)C2)n1 (centres undefined),0.6%
13,COC(=O)C[C@H]1CC[C@H]2[C@H](COc3ccc(NC(=O)C4CC4)cc3C(=O)N2C)O1,-0.05%
14,COc1ccccc1C(=O)CSc1nnc(-c2ccccn2)n1-c1ccccc1,0.13%
15,CCC(=O)Nc1ccc2nn(-c3ccc(F)cc3)nc2c1,7.33%
16,Cc1cccc(C)c1NC(=O)C(c1cccc(F)c1)N1CCN(C)CC1 (centres undefined),-0.04%
17,Cc1ccc(CN2CCCCC(NC(=O)C3CCCCC3)C2=O)cc1 (centres undefined),-0.03%
18,O=C(Nc1nc2ccc(Cl)cc2s1)c1cc(-c2ccc(Cl)cc2)nc2ccccc12,0.7%
19,Cc1ccc(-c2c(N)nc3ncccn23)cc1,1.47%
20,Cc1nc(N=C(N)N)nc2c(C)cccc12,-0.57%
